# Reference: PubChem BioAssay
# Where “and” joins values, the source holds several entries; their conditions need not be identical. Equal values may be shown once. Calls of active or inactive are those of the source.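 Rule for the calls, unless noted: active = normalized viability below 100% at a tested concentration; inactive = the rest.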
# Key:
# [1] = polyglutamine-triggered caspase-3 activation inhibitors, cell-based (AID 1583); details: polyglutamine-induced caspase-3 activation, cell assay; stronger effect = higher value;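 tested at 10 µM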
# [2] = hESC survival regulators, cell-based (AID 493140; call rule not given here;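 note: cells exposed to compounds for four days before counting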); details: human embryonic stem cell survival screen; stronger effect = higher value
# [3] = stimulators of insulin release from INS-1E, primary screen, cell-based, 5 mM glucose, NPC library (AID 1117329;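 active = compound raises insulin release from rat beta cells at 5 mM glucose, no numeric limit stated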); details: rat INS-1E insulin secretion, at 10 µM, stronger effect = higher value
# [4] = growth inhibition of GSK3B-pretreated HCT116 cells – cell-based, CellTiter-Glo, 0.2 to 20 µM (AID 1117336;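 active = compounds lowering colon cancer cell viability after pretreatment blocking the GSK3B kinase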); details: HCT116 viability after GSK3B inhibitor, at 20 µM, stronger effect = higher value
# [5] = inhibition of endothelial tube formation, primary screen, imaging, VEGF stimulated, CD31 staining, tube area, NPC library (AID 1117340;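 active = compound that reduces growth-factor-driven endothelial tube area in a mixed cell culture, no cutoff stated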); details: VEGF-stimulated ADSC/ECFC co-culture, at 10 µM, stronger effect = higher value
# [6] = glucagon-like peptide 1 release enhancers, primary assay, NCI-H716 cell line, NPC library (AID 1117341;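 active = compound raises GLP1 secretion from the human gut endocrine cells, with no numeric limit stated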); details: NCI-H716 cells, at 10 µM, stronger effect = higher value
# [7] = HCT116 colon cancer cell growth inhibition, primary screen, CellTiter-Glo luminescence, NPC library (AID 1117342;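 active = compounds that lower survival of HCT116 colon cancer cells in the luminescence readout, no numeric limit stated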); details: at 20 µM (top of the series)
# [8] = CellTiter-Glo luminescent readout of SW480 viability loss, NPC library primary (AID 1117343;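 active = compounds that lower viability of the colon cancer cells in the luminescence readout, with no numeric limit stated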); details: CellTiter-Glo luminescence; at 20 µM (top of the series) unless noted
# [9] = decreased DLD-1 cellular survival, CellTiter-Glo luminescent readout, NPC compound collection, primary HTS (AID 1117346;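 active = compounds that lower survival of DLD-1 colon cancer cells in the luminescence readout, no cutoff given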); details: DLD-1 viability, CellTiter-Glo luminescence; at 20 µM (top of the series)
# [10] = target: 6-phosphogluconate dehydrogenase, decarboxylating (Homo sapiens) (UniProt P52209); assay: 6PGD enzyme inhibitors, primary screen, biochemical, human, recombinant enzyme, NADPH absorbance (AID 1159550;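 active = at least 20% inhibition of 6-phosphogluconate dehydrogenase activity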); details: recombinant 6PGD, NADPH absorbance 341 nm; at 10 µM; stronger effect = higher value
# Chain of 6-phosphogluconate dehydrogenase, decarboxylating (Homo sapiens) (P52209 whole entry, looked up): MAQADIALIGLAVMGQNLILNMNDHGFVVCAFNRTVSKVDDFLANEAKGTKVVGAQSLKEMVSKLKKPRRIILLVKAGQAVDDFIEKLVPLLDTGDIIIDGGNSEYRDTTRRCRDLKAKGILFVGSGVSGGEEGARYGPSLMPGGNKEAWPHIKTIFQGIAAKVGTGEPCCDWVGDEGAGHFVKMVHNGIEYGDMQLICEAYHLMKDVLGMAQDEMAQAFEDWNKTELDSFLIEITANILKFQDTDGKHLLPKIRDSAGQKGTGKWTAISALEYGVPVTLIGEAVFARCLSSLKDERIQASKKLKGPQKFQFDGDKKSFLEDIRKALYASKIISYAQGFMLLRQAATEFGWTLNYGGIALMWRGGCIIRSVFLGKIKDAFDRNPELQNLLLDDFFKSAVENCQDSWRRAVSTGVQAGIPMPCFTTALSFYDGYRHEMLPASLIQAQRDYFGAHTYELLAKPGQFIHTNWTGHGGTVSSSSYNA
# [11] = modulation of C. elegans fzo-1 (AID 1259413; call rule not given here;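 note: fzo-1 mutant C. elegans worms in liquid wells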); details: C. elegans fzo-1 modulator screen, mean read-out; stronger effect = higher value
# [12] = differential killing of epithelial or mesenchymal cells, primary screen, imaging, PC-3E GFP, TEM4-18 mCherry, co-culture (AID 1345086;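 active = compounds killing one labelled cell type while sparing the other, by normalised counts and ratio limits, not self-fluorescent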;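 for all read-outs here: cells exposed to compound for 72 h before imaging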;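 for red/green cell ratio (normalised): normalised mesenchymal count divided by normalised epithelial count so high means epithelial killing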); details: imaging cell counts, at 1 µM; for red/green cell ratio (normalised): actives lie on both sides, counts scaled to control wells, 1 = unselective
# [13] = survival rescue of mitochondrial mutant cells in low glucose, primary screen, MELAS cybrids, Rieske KO mouse fibroblasts, CellTiter-Glo (AID 1508586;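 active = mean z-score across replicates of 1.96 or higher in either the MELAS or the Rieske mutant cell line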;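 note: z relative to plate mean and SD of compound and empty wells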)
# [14] = target: NAD(+) hydrolase SARM1 (Homo sapiens) (UniProt Q6SZW1); assay: SARM1 TIR NADase inhibitors, cell lysate, NAD-Glo luminescence (AID 1508614;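 active = compound whose remaining NAD level is above about 45 nM, limit read from the data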;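 note: higher remaining NAD means stronger inhibition of SARM1 NADase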); details: SAM-TIR HEK293T lysate NADase, at 1 µM, stronger effect = higher value
# Chain of NAD(+) hydrolase SARM1 (Homo sapiens) (Q6SZW1 whole entry, looked up, the tested form may be a part): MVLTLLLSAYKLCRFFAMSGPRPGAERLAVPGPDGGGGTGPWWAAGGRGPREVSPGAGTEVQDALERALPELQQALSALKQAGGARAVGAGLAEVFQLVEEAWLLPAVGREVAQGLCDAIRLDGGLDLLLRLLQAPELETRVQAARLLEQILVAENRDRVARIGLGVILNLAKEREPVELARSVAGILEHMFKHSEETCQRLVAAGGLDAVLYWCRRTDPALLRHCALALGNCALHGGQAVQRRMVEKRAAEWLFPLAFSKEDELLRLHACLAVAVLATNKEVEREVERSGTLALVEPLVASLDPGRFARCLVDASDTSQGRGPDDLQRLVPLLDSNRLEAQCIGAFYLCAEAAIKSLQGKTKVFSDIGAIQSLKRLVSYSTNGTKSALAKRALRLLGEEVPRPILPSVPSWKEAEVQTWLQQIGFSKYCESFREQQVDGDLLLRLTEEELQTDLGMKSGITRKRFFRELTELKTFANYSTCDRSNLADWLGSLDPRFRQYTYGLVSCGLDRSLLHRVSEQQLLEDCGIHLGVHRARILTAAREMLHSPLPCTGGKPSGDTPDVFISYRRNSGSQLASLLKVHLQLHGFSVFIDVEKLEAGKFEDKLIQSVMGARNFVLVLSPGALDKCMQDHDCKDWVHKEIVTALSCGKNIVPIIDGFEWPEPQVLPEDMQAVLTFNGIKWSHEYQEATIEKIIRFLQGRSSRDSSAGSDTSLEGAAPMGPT
# [15] = target: Mitogen-activated protein kinase 7 (Homo sapiens) (UniProt Q13164); assay: ERK5 transactivation activators in reporter cells, primary screen, cell-based, HTS (AID 1508626;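 active = luciferase signal above three times the same-plate solvent-only control wells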;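 note: luciferase driven by Gal4-ERK5 fusion binding five Gal4 sites before minimal TATA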); details: HeLa Gal4-ERK5 transactivation, 18 h, at 5 µM, stronger effect = higher value
# Chain of Mitogen-activated protein kinase 7 (Homo sapiens) (Q13164 whole entry, looked up, the tested form may be a part): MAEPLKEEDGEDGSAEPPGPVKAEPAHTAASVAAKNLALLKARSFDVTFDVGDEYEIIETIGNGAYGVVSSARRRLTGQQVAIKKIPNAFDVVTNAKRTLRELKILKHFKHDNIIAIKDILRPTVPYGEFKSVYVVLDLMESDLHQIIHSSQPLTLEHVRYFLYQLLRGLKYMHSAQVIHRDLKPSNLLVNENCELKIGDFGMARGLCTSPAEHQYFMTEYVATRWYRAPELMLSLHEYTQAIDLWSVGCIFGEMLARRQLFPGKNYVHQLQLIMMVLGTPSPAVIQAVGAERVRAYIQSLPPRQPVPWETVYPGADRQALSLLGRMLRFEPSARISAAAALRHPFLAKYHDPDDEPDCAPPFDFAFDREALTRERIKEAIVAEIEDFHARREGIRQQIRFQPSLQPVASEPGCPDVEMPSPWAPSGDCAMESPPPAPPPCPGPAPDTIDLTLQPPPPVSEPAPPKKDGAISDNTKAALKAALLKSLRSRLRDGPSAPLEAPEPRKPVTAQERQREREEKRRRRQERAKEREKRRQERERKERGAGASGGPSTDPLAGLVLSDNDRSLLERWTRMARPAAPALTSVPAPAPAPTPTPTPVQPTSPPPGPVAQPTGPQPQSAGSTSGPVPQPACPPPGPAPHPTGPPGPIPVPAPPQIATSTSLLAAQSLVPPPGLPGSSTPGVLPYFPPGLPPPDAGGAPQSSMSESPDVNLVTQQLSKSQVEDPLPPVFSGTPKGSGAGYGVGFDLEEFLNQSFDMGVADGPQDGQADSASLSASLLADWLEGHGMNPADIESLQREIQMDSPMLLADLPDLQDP
# [16] = viability rescue of complex I mutant cybrids, primary screen, cell-based, galactose medium, ATP luminescence (AID 1645843;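 active = z-score of at least 1.8 in each of two replicates, scored against plate mean and spread of sample wells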;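 note: positive z means more ATP and so rescue of galactose-driven cybrid death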); details: complex I mutant cybrid cells, 72 h, stronger effect = higher value
# [17] = stimulators of nuclear beta-catenin in C2C12, primary screen, imaging, WNT3A-conditioned medium, mouse C2C12, NPC library (AID 1117326; in the data active = nuclear beta-catenin stimulation mostly above about 4.2%, no sharp cut-off; inactive = mostly below about 10%); details: stronger effect = higher value
# [18] = ovarian cancer cell viability with rucaparib, profiling panel, oncology-focused library, rucaparib conditional (AID 1508598); details: patient-derived ovarian cancer cells, CellTiter-Glo viability, 144 h, stronger effect = lower value
# [19] = measured here: epithelial PC-3E GFP cell survival
# [20] = measured here: mesenchymal TEM4-18 mCherry cell survival
# [21] = MELAS cybrid survival, CellTiter-Glo 48 h, stronger effect = higher value
# [22] = Rieske KO mouse fibroblast survival, CellTiter-Glo 72 h
structure (smiles),measurement,setting,value
COc1ccc2cc([C@H](C)C(=O)O)ccc2c1,inhibition,[1],-27.8%
same,survival,[2],2.08 (inactive)
same,insulin secretion stimulation,[3],-0.7% (inactive)
same,viability decrease,[4],-21% (inactive)
same,tube area decrease,[5],16.3% (inactive)
same,GLP1 secretion stimulation,[6],-1.7% (inactive)
same,inhibition of viability,[7],-1.1% (inactive)
same,viability decrease (inhibition),[8],30.2% (inactive)
same,viability decrease (inhibition),[9],-14.8% (inactive)
same,inhibition,[10],-2.26% (inactive)
same,mean signal,[11],264 (inactive)
same,red/green cell ratio (normalised),[12],1.07 (inactive)
same,normalised cell number,[12]; [19],1.19
same,normalised cell number,[12]; [20],1.27
same,z-score,[13]; [21],0.168 (inactive)
same,z-score,[13]; [22],-0.681
same,remaining NAD,[14],10 nM (inactive)
same,luciferase signal,[15],36 AU (inactive)
same,z-score,[16],0.36 (inactive) and 0.18 (inactive) and 0.675 (inactive)
CNCCCN1c2ccccc2CCc2ccccc21,inhibition,[1],-34.3%
same,survival,[2],2.75 (inactive)
same,insulin secretion stimulation,[3],15.8% (inactive)
same,viability decrease,[4],-17.7% (inactive)
same,tube area decrease,[5],12.6% (inactive)
same,GLP1 secretion stimulation,[6],5.9% (inactive)
same,inhibition of viability,[7],37.5% (inactive)
same,viability decrease (inhibition),[8],104% (active)
same,viability decrease (inhibition),[9],33.3% (inactive)
same,inhibition,[10],3.76% (inactive)
same,mean signal,[11],181 (inactive)
same,red/green cell ratio (normalised),[12],1.1 (inactive)
same,normalised cell number,[12]; [19],1.36
same,normalised cell number,[12]; [20],1.5
same,z-score,[13]; [21],0.0784 (inactive)
same,z-score,[13]; [22],0.183
same,remaining NAD,[14],10 nM (inactive)
same,luciferase signal,[15],80 AU (inactive)
same,z-score,[16],-0.895 (inactive) and -0.71 (inactive)
CCCC(CCC)C(=O)O,inhibition,[1],28.5%
same,nuclear beta-catenin stimulation,[17]; at 10 µM,-1.5% (inactive)
same,nuclear beta-catenin stimulation,"[17]; stimulation, at 2 µM",8.9%
same,viability decrease,[4],4.6% (inactive)
same,inhibition of viability,[7],20.8% (inactive)
same,viability decrease (inhibition),[8],-4.3% (inactive)
same,viability decrease (inhibition),[9],13.5% (inactive)
same,inhibition,[10],13.2% (inactive)
same,mean signal,[11],274 (inactive)
same,red/green cell ratio (normalised),[12],1.21 (inactive)
same,normalised cell number,[12]; [19],0.95
same,normalised cell number,[12]; [20],1.15
same,viability,"[18]; at 0.000305 µM, OCI-C5x cells, with rucaparib 10 µM, 100% = cells with rucaparib alone",125% (inactive)
same,viability,"[18]; at 0.000305 µM, OCI-C5x cells, without rucaparib",105% (inactive)
same,viability,"[18]; at 0.000305 µM, OCI-P5x cells, with rucaparib 20 µM, 100% = cells with rucaparib alone",129% (inactive)
same,viability,"[18]; at 0.000305 µM, OCI-P5x cells, without rucaparib",126% (inactive)
same,viability,"[18]; at 0.00122 µM, OCI-C5x cells, with rucaparib 10 µM, 100% = cells with rucaparib alone",125% (inactive)
same,viability,"[18]; at 0.00122 µM, OCI-C5x cells, without rucaparib",128% (inactive)
same,viability,"[18]; at 0.00122 µM, OCI-P5x cells, with rucaparib 20 µM, 100% = cells with rucaparib alone",124% (inactive)
same,viability,"[18]; at 0.00122 µM, OCI-P5x cells, without rucaparib",121% (inactive)
same,viability,"[18]; at 0.00488 µM, OCI-C5x cells, with rucaparib 10 µM, 100% = cells with rucaparib alone",113% (inactive)
same,viability,"[18]; at 0.00488 µM, OCI-C5x cells, without rucaparib",115% (inactive)
same,viability,"[18]; at 0.00488 µM, OCI-P5x cells, with rucaparib 20 µM, 100% = cells with rucaparib alone",122% (inactive)
same,viability,"[18]; at 0.00488 µM, OCI-P5x cells, without rucaparib",127% (inactive)
same,viability,"[18]; at 0.0195 µM, OCI-C5x cells, with rucaparib 10 µM, 100% = cells with rucaparib alone",119% (inactive)
same,viability,"[18]; at 0.0195 µM, OCI-C5x cells, without rucaparib",117% (inactive)
same,viability,"[18]; at 0.0195 µM, OCI-P5x cells, with rucaparib 20 µM, 100% = cells with rucaparib alone",123% (inactive)
same,viability,"[18]; at 0.0195 µM, OCI-P5x cells, without rucaparib",123% (inactive)
same,viability,"[18]; at 0.0781 µM, OCI-C5x cells, with rucaparib 10 µM, 100% = cells with rucaparib alone",111% (inactive)
same,viability,"[18]; at 0.0781 µM, OCI-C5x cells, without rucaparib",118% (inactive)
same,viability,"[18]; at 0.0781 µM, OCI-P5x cells, with rucaparib 20 µM, 100% = cells with rucaparib alone",121% (inactive)
same,viability,"[18]; at 0.0781 µM, OCI-P5x cells, without rucaparib",124% (inactive)
same,viability,"[18]; at 0.313 µM, OCI-C5x cells, with rucaparib 10 µM, 100% = cells with rucaparib alone",116% (inactive)
same,viability,"[18]; at 0.313 µM, OCI-C5x cells, without rucaparib",115% (inactive)
same,viability,"[18]; at 0.313 µM, OCI-P5x cells, with rucaparib 20 µM, 100% = cells with rucaparib alone",118% (inactive)
same,viability,"[18]; at 0.313 µM, OCI-P5x cells, without rucaparib",122% (inactive)
same,viability,"[18]; at 1.25 µM, OCI-C5x cells, with rucaparib 10 µM, 100% = cells with rucaparib alone",119% (inactive)
same,viability,"[18]; at 1.25 µM, OCI-C5x cells, without rucaparib",112% (inactive)
same,viability,"[18]; at 1.25 µM, OCI-P5x cells, with rucaparib 20 µM, 100% = cells with rucaparib alone",112% (inactive)
same,viability,"[18]; at 1.25 µM, OCI-P5x cells, without rucaparib",128% (inactive)
same,viability,"[18]; at 5 µM, OCI-C5x cells, with rucaparib 10 µM, 100% = cells with rucaparib alone",115% (inactive)
same,viability,"[18]; at 5 µM, OCI-C5x cells, without rucaparib",116% (inactive)
same,viability,"[18]; at 5 µM, OCI-P5x cells, with rucaparib 20 µM, 100% = cells with rucaparib alone",122% (inactive)
same,viability,"[18]; at 5 µM, OCI-P5x cells, without rucaparib",112% (inactive)
same,remaining NAD,[14],10 nM (inactive)
same,luciferase signal,[15],132 AU (inactive)
same,z-score,[16],0.57 (inactive) and 0.76 (inactive) and 0.71 (inactive)
